Results taken from PubChem BioAssay AID1671192 (National Center for Advancing Translational Sciences (NCATS), 2021).
Records with an inconclusive call do not appear. Active and inactive are the calls of the source. Calls follow the shape of the dose curve; as a rule, active = well fitted curve in the direction sought with a large enough effect; inconclusive = small, poorly fitted or top-dose-only effect, or another doubt; inactive = no such curve, though single readings can be large or run the other way.

What follows are compounds tested against Polyunsaturated fatty acid lipoxygenase ALOX15 (Homo sapiens) (UniProt P16050) (assay: Counterscreen qHTS for inhibitors of human arachidonate 12S-lipoxygenase (ALOX12): ALOX15 Assay). Conditions: purified ALOX15 enzyme activity; series mostly up to 110 µM; activity change, negative = inhibition: at the top concentration.
Polyunsaturated fatty acid lipoxygenase ALOX15 (Homo sapiens), sequence (P16050 whole entry, looked up): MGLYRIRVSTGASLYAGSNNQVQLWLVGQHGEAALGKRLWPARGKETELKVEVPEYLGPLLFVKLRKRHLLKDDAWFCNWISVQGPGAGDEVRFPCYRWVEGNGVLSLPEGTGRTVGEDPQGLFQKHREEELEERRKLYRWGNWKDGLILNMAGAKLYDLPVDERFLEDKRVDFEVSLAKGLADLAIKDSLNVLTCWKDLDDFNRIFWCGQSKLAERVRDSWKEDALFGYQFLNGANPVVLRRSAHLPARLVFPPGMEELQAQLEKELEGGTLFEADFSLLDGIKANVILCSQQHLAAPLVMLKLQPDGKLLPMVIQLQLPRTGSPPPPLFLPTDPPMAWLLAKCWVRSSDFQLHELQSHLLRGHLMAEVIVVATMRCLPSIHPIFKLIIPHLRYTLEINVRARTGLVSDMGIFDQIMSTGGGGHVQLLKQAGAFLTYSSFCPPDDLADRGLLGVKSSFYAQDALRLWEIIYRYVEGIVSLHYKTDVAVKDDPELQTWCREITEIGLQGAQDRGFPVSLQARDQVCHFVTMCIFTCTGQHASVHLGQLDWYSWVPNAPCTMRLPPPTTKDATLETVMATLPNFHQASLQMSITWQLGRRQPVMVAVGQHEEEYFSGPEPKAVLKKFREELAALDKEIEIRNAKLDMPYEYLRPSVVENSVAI
In short: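 Xylenol orange–ferric complex formation, read as the 573 nm to 405 nm absorbance ratio, tracks product from 50 uM arachidonic acid turned over for 30 min at RT. Enzyme is 40 nM ALOX15, pH 7.5 HEPES buffer, compound-preincubated 15 min.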
Also: 0% is about no effect.

Structure (SMILES) | activity change, negative = inhibition
O=C(C1CCCC1)N1Cc2ccccc2CC2(CCN(Cc3ccncc3)C2)C1 (stereo not drawn) | -18% (inactive)
CC(=O)N1CCCC2(CC(c3ccccn3)=NO2)C1 (stereo not drawn) | -18.8% [at 233 µM] (inactive)
CCC(CO)Nc1ncnc2c1CN(C1CCCNC1)C(=O)CN2C (stereo not drawn) | -25.6% (inactive)
CN1CC(=O)N(c2cccc(F)c2)Cc2c(NC3CCNCC3)ncnc21 | -19% (inactive)
Fc1ccc(CN2CCn3c(nnc3C3CCCNC3)C2)cc1 (stereo not drawn) | -21.6% [at 146 µM] (inactive)
c1ccc(CN2CC(Oc3ccc4c(c3)OCO4)C2)cc1 | 12.5% [at 146 µM] (inactive)
Cc1cc(Cl)ccc1-c1ccccc1CN | 12.3% [at 146 µM] (inactive)
CN1CC(=O)N(C2CCCNCC2)Cc2c1ncnc2N1CCc2ccccc2C1 (stereo not drawn) | -3.43% (inactive)
O=C(c1ccccc1F)N1CCn2c(nnc2C2CCNCC2)C1 | 0.837% [at 146 µM] (inactive)
O=C(N1CCOCC1)N1CCCC1c1nnc2n1CCNC2 (stereo not drawn) | -2.38% [at 146 µM] (inactive)
COc1ccc(-c2nc(C3CC3)nc3c2CN([S+](=O)([O-])c2ccccc2)CC3)cc1 | 0.186% (inactive)
O=C1NCCN1C1CCN(Cc2ccc(F)cc2)CC1 | -7.78% [at 146 µM] (inactive)
CC1CCCN(c2ncnc3c2CN(C2CCNCC2)C(=O)CN3C)C1 (stereo not drawn) | -19.1% (inactive)
CN1CC(=O)N(C2CCNC2)Cc2c(NCC3CCCCC3)ncnc21 (stereo not drawn) | -16.9% (inactive)
NCc1cccc(-c2cncnc2)c1 | -18.5% [at 146 µM] (inactive)
O=C1NCc2ccccc2CC12CCN(C/C=C/c1ccccc1)CC2 | -24.6% [at 146 µM] (inactive)
CNC1CCCc2ccccc21 (stereo not drawn) | -22.1% [at 233 µM] (inactive)
CNC(=O)c1cnn2c1CN(C(=O)c1ccccc1)CC2 | 2.26% [at 146 µM] (inactive)
NCc1ccc(-c2cccc(O)c2)cc1 | -24.9% [at 146 µM] (inactive)

Structure (SMILES) | activity change, negative = inhibition
Cc1cc(C)c(S(=O)(=O)c2nnn3c2nc(NCCCOC(C)C)c2ccccc23)c(C)c1 | -24% (inactive)
CNCc1ccccc1-c1ccccc1 | -17.3% [at 233 µM] (inactive)
CN(C)CCCC(=O)N1Cc2ccccc2CC2(CCCCN2Cc2ccccc2)C1 (stereo not drawn) | -19.7% (inactive)
CC(=O)N1Cc2ccccc2CC2(CCN(Cc3ccncc3)C2)C1 (stereo not drawn) | -26.4% [at 146 µM] (inactive)
COC[C@@H]1CCCN1c1ncnc2c1CN(C1CCCNCC1)C(=O)CN2C (stereo partly drawn) | -17.6% (inactive)
COc1ccc(C(=O)N2CCn3c(nnc3C3CCNCC3)C2)cc1 | -8.92% (inactive)
CN1CC(=O)N(C2CCNCC2)Cc2c(NCCOc3ccccc3)ncnc21 | -4.67% (inactive)
NCC(=O)N1Cc2ccccc2CC2(CCCCN2CC2CCOCC2)C1 (stereo not drawn) | -24.1% (inactive)
CCOCCCNc1ncnc2c1CN(C1CCCNC1)C(=O)CN2C (stereo not drawn) | -10.3% (inactive)
c1cc2c(cc1OC1CN(CC3CCCCC3)C1)OCO2 | -4.23% [at 146 µM] (inactive)
CN1CC(=O)N(C2CCCNCC2)Cc2c1ncnc2N1CCN(Cc2ccccc2)CC1 (stereo not drawn) | 9.67% (inactive)
CN1CC(=O)N(C2CCCNCC2)Cc2c1ncnc2N1CCCCC1 (stereo not drawn) | 6.11% [at 146 µM] (inactive)
O=C(c1ccccc1)N1CCC2(CC1)C(=O)NCN2C(=O)Cc1ccccc1 | 7.33% (inactive)
O=C1NCc2ccccc2CC12CCCN2Cc1ccc(Cl)cc1 (stereo not drawn) | -6.9% [at 146 µM] (inactive)
CN1CC(=O)N(C2CCCNCC2)Cc2c1ncnc2N1CCCC(O)C1 (stereo not drawn) | -10.6% (inactive)
CN1CC(=O)N(c2cccc(F)c2)Cc2c1ncnc2N1CCC(F)CC1 | -12.8% (inactive)
CCOCCNc1ncnc2c1CN(C1CCCNCC1)C(=O)CN2C (stereo not drawn) | -14.8% (inactive)
COCCNc1ncnc2c1CN(C1CCNCC1)C(=O)CN2C | -7.45% [at 146 µM] (inactive)
COCCNC(=O)c1cc(C)nc2onc(C3CCCNC3)c12 (stereo not drawn) | -17.9% [at 146 µM] (inactive)
